From PubChem
SRC3 TRFRET art: flags TR-FRET format artefacts in PPARgamma SRC-3 recruitment agonist screen. TR-FRET artefact counter-screen, PPARgamma/SRC-3 format; hits give high values. TR-FRET ratio at 8 µM. hit rate 0.39% among 99,000. AID 1048; in the data active = TR-FRET ratio above about 2000
SRC1 TRFRET art: flags TR-FRET format artefacts in PPARgamma SRC-1 recruitment agonist screen; TR-FRET detection artefact counter-screen, emission ratio; hits give high values; TR-FRET ratio at 8 µM; hit rate 0.34% among 99,000; AID 1051; in the data active = TR-FRET ratio above about 2300
PPARg SRC-1 ag: PPARgamma-driven SRC-1 recruitment agonism; P37231; PPARgamma-SRC-1 coactivator recruitment biochemical assay; activation, % at 8 µM; hit rate 0.41% among 200,000; AID 631; in the data active = activation above about 19%;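 note: 0% = DMSO and 100% = reference agonist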
PPARg SRC2 recr: promotes SRC-2 coactivator recruitment by human PPARgamma. P37231. PPARgamma LBD-SRC-2 recruitment, biochemical. activation, % at 8 µM. hit rate 0.34% among 200,000. AID 1032;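 note: 0% = vehicle and 100% = reference agonist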
PPARg SRC-3 ag: PPARgamma-driven SRC-3 recruitment agonism; activation, % at 8 µM; biochemical PPARgamma/SRC-3 coactivator recruitment assay; hit rate 0.26% among 200,000; in the data active = activation above about 23%;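 note: 0% = DMSO and 100% = reference agonist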
TR-FRET SRC-2 ct: flags TR-FRET format artefacts in PPARgamma SRC-2 recruitment agonist screen; TR-FRET artefact counter-screen; hits give high values; hit rate 0.4% among 200,000; TR-FRET ratio at 8 µM; AID 1049; in the data active = TR-FRET ratio above about 2000
PPARg SRC2 ag: human PPARgamma SRC-2 recruitment agonism, confirmation. hit rate 52% among 790. biochemical SRC-2 recruitment by PPARgamma. shares compounds with PPARg SRC-3 ag. activation, % at 8 µM;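 note: 0% = vehicle alone and 100% = reference agonist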
PPARg SRC1 conf: human PPARgamma SRC-1 recruitment agonism, confirmation. shares compounds with PPARg SRC-3 ag. PPARgamma–SRC-1 coactivator recruitment biochemical assay. activation, % at 8 µM. hit rate 43% among 790; in the data active = activation above about 20%;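 note: 0% = vehicle wells and 100% = reference agonist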
PPARg SRC3 conf: confirmation of agonists of SRC-3 recruitment by human PPARgamma; shares compounds with PPARg SRC-3 ag; biochemical PPARgamma-SRC-3 coactivator recruitment, agonist mode; activation, % at 8 µM; hit rate 29% among 790; AID 1301; in the data active = activation above about 24%;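 note: 0% = vehicle wells and 100% = reference agonist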
Starred values were filed as active, the others as inactive; . = no result shown. Most compounds without a hit are left out; they make up all but 0.9% or so of the library. Cut-off read from the data, not from the text of the source, unless noted: active = activation above about 22%; inactive = the rest.

SMILES	SRC3 TRFRET art	SRC1 TRFRET art	PPARg SRC-1 ag	PPARg SRC2 recr	PPARg SRC-3 ag	TR-FRET SRC-2 ct	PPARg SRC2 ag	PPARg SRC1 conf	PPARg SRC3 conf
CCc1nnc(NS(=O)(=O)c2ccc(N/C=C\C(=O)c3cccc4ccccc34)cc2)s1	1728	1902	23*	24*	48*	1761	23*	22*	41*
N#Cc1c(C(F)(F)F)cc(-c2ccccc2)[nH]c1=O	.	.	-1	0	-3	1382	.	.	.
CCn1c(=O)cc(OCC(=O)Nc2ccc(C)cn2)c2ccccc21	.	.	-5	-1	-4	1467	.	.	.
CCOc1ccccc1-c1n[nH]c(=S)o1	.	.	28*	39*	50*	2292*	43*	30*	28*
CC(=O)CSc1nc(-c2cccs2)c(C#N)c(=O)[nH]1	2268*	2767*	16	26*	17	2150*	31*	20*	20
CC(C)c1nnc(N2C(=O)C(O)=C(C(=O)c3cccs3)C2c2ccccc2)s1 (stereo not drawn)	2283*	2598*	38*	31*	21	2400*	13	9	8
O=C1c2ccccc2C(=O)c2c1ccc(C(=O)N1CCCCC1)c2NCCO	.	.	21*	5	21	1568	13	8	5
CC1CCN(C(=O)C(Cc2ccccc2)n2cccc2)CC1 (stereo not drawn)	1535	1818	2	-3	-1	1478	.	.	.
CCc1nnc(NC(=O)C(CC)c2ccccc2)s1 (stereo not drawn)	1659	1783	0	-2	3	1600	.	.	.
COc1ccc(NC(=O)c2sc(=S)[nH]c2N)cc1	.	.	16	4	28*	1621	12	11	7
COC(=O)c1sc(-c2ccccc2)cc1NC(=O)C1CC1	2499*	2544*	33*	30*	21	2243*	32*	21*	18
CCOc1ccc(Br)cc1C(=O)N/N=C/c1ccc([N+](=O)[O-])cc1	1542	1882	9	12	3	1653	.	.	.
O=c1c2cn[nH]c2[nH]c(=S)n1-c1cccc2ccccc12	2082*	2560*	17	24*	17	2219*	24*	15	17
c1ccc(-c2nc3ccccc3s2)nc1	.	.	0	0	1	1587	.	.	.
Cc1ccc(NN2C(=O)C=C(c3ccccc3)C2=O)cc1	1596	2083	10	-3	1	1619	.	.	.
Cc1ccc(N2CSC3=C(C#N)C(c4cccs4)CC(=O)N3C2)cc1 (stereo not drawn)	.	.	13	29*	19	2106*	4	0	2
COc1ccc(N2CCC(CNC(=S)Nc3cccc(C)c3)C2)cc1 (stereo not drawn)	1540	1820	10	-5	6	1691	.	.	.
N#Cc1ccc(-c2ccc(F)cc2)nc1SCC(=O)Nc1sc2c(c1C#N)CCC2	.	.	20*	2	9	1696	21	10	10
COCC(C)NC(=S)N1CCN(c2ccccc2Cl)CC1 (stereo not drawn)	1635	1828	-1	-2	1	1550	.	.	.
CCC/C(C)=N/NC(=O)c1ccccc1O	1608	1506	1	8	0	1491	.	.	.
COc1ccc2[nH]c3c(Cl)ncnc3c2c1	1712	1758	1	0	2	1577	.	.	.
O=C1c2ccccc2-c2cccc(NS(=O)(=O)c3ccc(C(F)(F)F)cc3)c21	.	.	12	11	31*	1656	24*	22*	14
Cc1ccc(C=Nc2ccc(N(C)C)cc2)o1	.	.	65*	102*	102*	3126*	1	-3	-1
Cc1cc(C2C(C#N)=C(N)SC(N)=C2C#N)c(C)s1	.	.	9	25*	15	1825	0	-4	2
Cc1cc(C)n(CC(C)C(=O)O)n1 (stereo not drawn)	1290	1562	1	-1	-1	1448	.	.	.
SMILES	SRC3 TRFRET art	SRC1 TRFRET art	PPARg SRC-1 ag	PPARg SRC2 recr	PPARg SRC-3 ag	TR-FRET SRC-2 ct	PPARg SRC2 ag	PPARg SRC1 conf	PPARg SRC3 conf
CN(C)c1ccc(/C=C/c2ccc3ccccc3[n+]2C)cc1	2738*	3396*	66*	94*	59*	2876*	41*	33*	31*
CCOC(=O)CSc1cc(=O)n(C)c2cc(Cl)ccc12	.	.	77*	68*	97*	3535*	43*	26*	28*
Cc1nc2nc[nH]n2c(=O)c1NS(=O)(=O)c1ccc([N+](=O)[O-])cc1	1550	1830	16	9	1	1658	.	.	.
Cc1ccc2nc(N3C(=O)C(O)=C(C(=O)c4ccc(C)o4)C3c3cccc(O)c3)sc2c1 (stereo not drawn)	1853	2305	15	24*	10	1951	4	4	2
N#C/C(=C\c1ccc(N2CCOCC2)o1)C(=O)NCC1CCCO1 (stereo not drawn)	1833	2143	20*	14	4	2010*	10	5	6
CCOc1ccc(OCC)c(NC(=O)CCCN2C(=S)NC(C)(C)CC2C)c1 (stereo not drawn)	1465	1767	3	-1	4	1550	.	.	.
Cc1ccc(-n2cnnn2)cc1Cl	1726	1767	10	5	2	1500	.	.	.
Cc1ccc(OC(=O)CCC(=O)Nc2ccc(S(=O)(=O)Nc3cc(C)on3)cc2)cc1	.	.	-3	2	0	1342	.	.	.
N#C/C(=C\c1ccc(N2CCCCC2)o1)C(N)=O	1746	2106	21*	15	11	1938	-2	3	0
Cc1ccccc1NC(=O)c1ccc(CN(c2ccccc2)S(=O)(=O)c2ccccc2)cc1	1331	1780	-2	-7	-5	1418	.	.	.
COc1ccc(-c2cc(-c3ccccc3)nc3ncnn23)cc1	1563	1632	-3	-4	-1	1582	.	.	.
O=C(Nc1ccccc1N1CCOCC1)c1ccc(S(=O)(=O)NCc2ccco2)cc1	1555	1531	7	0	0	1573	.	.	.
Fc1ccc(-c2nnsc2Sc2ccccn2)cc1	6319*	1838	11	145*	58*	3478*	34*	35*	16
Cn1c(=O)c2[nH]c(-c3ccccc3Cl)c(O)c2n(C)c1=O	1751	1667	-6	1	2	1382	.	.	.
c1csc(CNc2ccc3c(c2)OCCO3)c1	1463	1796	-3	12	4	1372	.	.	.
Cc1[nH]c2ccccc2c1SCC(=O)N1CCC(C)CC1	1659	1569	4	-2	4	1696	.	.	.
Cc1nn(Cc2ccccc2Cl)c(C)c1C(=O)NCCN1C(=O)S/C(=C\c2ccccc2)C1=O	1547	1779	23*	18	23*	1519	6	22*	14
